# “And” between values parts separate entries of the source, which are not always exact repeats. Identical values can stand only once. Counter-ions that a name gives are not always drawn. The whole screen tested about 5,800 compounds, of which about 620 (11%) showed activity. Shown is part of a subset that was picked to be rich in actives. Unmarked numbers belong to inactive results.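 Rule for the calls: active = score above a cut-off or among the top three wells of a plate; in these data no inactive exceeds 0.85.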
# Tested on: primary human hepatic stellate cells (donor 1)
# Assay: scaled lipid accumulation score (0 = DMSO-like, 1 = nortriptyline-like); higher = stronger HSC inactivation (lipid re-accumulation), active = hit call of the paper
# Settings: 48 h
# [1] = library stock concentration: 10 mM
# [2] = library stock concentration: 3.33 mM
# [3] = library stock concentration: 1 mM
# [4] = library stock concentration: 80 uM
# [5] = library stock concentration: 400 uM
# [6] = library stock concentration: 2 mM
compound,measurement,setting,value
"CC(=O)NC1[C@@H](O)OC(CO)[C@@H](O)[C@H]1O[C@H](C)C(=O)O (stereo in doubt) [Muramic acid, N-acetyl]",scaled lipid accumulation score,,≤ 0
CCC(=O)Oc1ccc2c(c1)CC[C@@H]1[C@@H]2CC[C@]2(C)[C@@H](OC(=O)CC)CC[C@@H]12,scaled lipid accumulation score,[1],≤ 0
Brc1c(Br)c(Br)c2n[nH]nc2c1Br [Casein Kinase II Inhibitor I],scaled lipid accumulation score,[2],≤ 0
"CCN(CC)CCOC(=O)c1cc(Cl)c(N)cc1OC [SDZ-205,557 hydrochloride]",scaled lipid accumulation score,[1],0.051
CCN(CC)CCOC(=O)c1cc(Cl)c(N)cc1OC [SDZ 205-557 hydrochloride],scaled lipid accumulation score,[1],0.003
CCCCOc1cc(C(=O)OCCN(CC)CC)ccc1N [Benoxinate hydrochloride],scaled lipid accumulation score,,0.276
CCN(CCCCOC(=O)c1ccc(OC)c(OC)c1)C(C)Cc1ccc(OC)cc1 (stereo not given) [Mebeverine hydrochloride],scaled lipid accumulation score,,0.362
same,scaled lipid accumulation score,[1],≤ 0
CCN(CC)CCCCCCCCOC(=O)c1cc(OC)c(OC)c(OC)c1.Cl [TMB-8 hydrochloride],scaled lipid accumulation score,[1],1.03 (active)
CCCOc1ccc(C(=O)OCCN(CC)CC)cc1N [Proparacaine hydrochloride],scaled lipid accumulation score,,≤ 0
same,scaled lipid accumulation score,library stock concentration: 6 mM,≤ 0
CCCOc1ccc(C(=O)OCCN(CC)CC)cc1N [Proxymetacaine],scaled lipid accumulation score,[1],0.166
CCN(CC)CCCCCCCCOC(=O)c1cc(OC)c(OC)c(OC)c1,scaled lipid accumulation score,library stock concentration: 12.6 mM,1.02 (active)
CCCOc1ccc(C(=O)OCCN(CC)CC)cc1N [Proparacaine HCl],scaled lipid accumulation score,[2],≤ 0
same,scaled lipid accumulation score,[1],≤ 0
CCCCOc1cc(C(=O)OCCN(CC)CC)ccc1N [Oxybuprocaine HCl],scaled lipid accumulation score,[2],≤ 0
same,scaled lipid accumulation score,[1],0.338
COc1ccc2cc(C(C#N)OC(=O)CC3OC3c3ccccc3)ccc2c1 (stereo not given),scaled lipid accumulation score,[3],0.017
C[N+](C)(C)[C@@H](Cc1c[nH]c(=S)[nH]1)C(=O)[O-] [Ergothioneine],scaled lipid accumulation score,library stock concentration: 8.7 mM,≤ -0.006
CC(=O)Nc1ccc(NC(=S)NC(=O)c2ccc(C(C)(C)C)cc2)cc1 [Tenovin-1],scaled lipid accumulation score,[3],≤ 0
CN(C)CCCCC(=O)Nc1ccc(NC(=S)NC(=O)c2ccc(C(C)(C)C)cc2)cc1 [Tenovin-6] [listing 1 of 2 here],scaled lipid accumulation score,[3],0.143
same,scaled lipid accumulation score,[1],0.405
CN(C)CCCCC(=O)Nc1ccc(NC(=S)NC(=O)c2ccc(C(C)(C)C)cc2)cc1 [Tenovin-6] [listing 2 of 2 here],scaled lipid accumulation score,[2],1.18 (active)
"O=C(O)C=Cc1cc(Br)c(Br)c(Br)c1Br [Casein Kinase II Inhibitor III, TBCA]",scaled lipid accumulation score,[2],≤ 0
Cc1cccc(-c2[nH]c(CNc3ccccc3F)nc2-c2ccc3ncnn3c2)n1,scaled lipid accumulation score,[4],≤ -0.001
same,scaled lipid accumulation score,[5],≤ -0.001
same,scaled lipid accumulation score,[6],≤ -0.001
same,scaled lipid accumulation score,[1],≤ -0.001
CCCCCCCCCCCCCCCCOC[C@@H](O)COP(=O)(O)O [1-Hexadecyl Lysophosphatidic Acid],scaled lipid accumulation score,[3],≤ 0
Cc1nc(N=Nc2ccc(C(=O)O)cc2)c(COP(=O)(O)O)c(C=O)c1O,scaled lipid accumulation score,[1],0.139
CCCCCCCCCCCCCCCCCC(=O)NCCS(=O)(=O)O [N-Stearoyl Taurine],scaled lipid accumulation score,[3],0.008
CNC(=O)c1ccc(C)c(-n2c(C)cc(OCc3ccc(F)cc3F)c(Br)c2=O)c1,scaled lipid accumulation score,[4],0.057
same,scaled lipid accumulation score,[5],0.038
same,scaled lipid accumulation score,[6],0.056
same,scaled lipid accumulation score,[2],0.014
same,scaled lipid accumulation score,[1],≤ 0 and ≤ -0.001
CCN(CCCOc1ccc2c(Nc3cc(CC(=O)Nc4cccc(F)c4)[nH]n3)ncnc2c1)CCOP(=O)(O)O [Barasertib],scaled lipid accumulation score,[4],0.022
same,scaled lipid accumulation score,[5],≤ -0.001
same,scaled lipid accumulation score,[6],0.115
same,scaled lipid accumulation score,[1],0.242
"CCC=CCC=CCC=CCCCCCCCCCC(=O)O [11(Z),14(Z),17(Z)-Eicosatrienoic Acid]",scaled lipid accumulation score,[3],≤ 0
O=S(=O)(c1ccccc1)c1cnc2c(N3CCNCC3)cccc2c1 [listing 1 of 2 here],scaled lipid accumulation score,[1],0.994 (active)
O=S(=O)(c1ccccc1)c1cnc2c(N3CCNCC3)cccc2c1 [listing 2 of 2 here],scaled lipid accumulation score,[2],0.285
Cc1ccc(Sc2ccccc2N2CCNCC2)c(C)c1,scaled lipid accumulation score,[2],0.769
same,scaled lipid accumulation score,[1],0.102
CCCCCCC[C@H](O)/C=C/[C@@H]1[C@@H](C/C=C\CCCC(=O)O)[C@@H](O)C[C@H]1O [20-ethyl Prostaglandin F2.alpha.],scaled lipid accumulation score,[3],≤ 0
NC(=O)Nc1cc(-c2cccc(F)c2)sc1C(=O)N[C@H]1CCCNC1 [listing 1 of 2 here],scaled lipid accumulation score,[4],≤ 0
same,scaled lipid accumulation score,[5],0.06 and ≤ -0.005
same,scaled lipid accumulation score,[6],0.23 and 0.444
same,scaled lipid accumulation score,[1],0.559 and 0.276
NC(=O)Nc1cc(-c2ccccc2)sc1C(N)=O [IKK-2 Inhibitor XI],scaled lipid accumulation score,[2],≤ 0
NC(=O)Nc1cc(-c2cccc(F)c2)sc1C(=O)N[C@H]1CCCNC1 [listing 2 of 2 here],scaled lipid accumulation score,[2],0.879 (active)
CNCC(O)c1ccc(O)c(O)c1 (racemic) [(+/-)-Epinephrine hydrochloride],scaled lipid accumulation score,[1],≤ 0
"CCCCC[C@H](O)CC[C@@H]1[C@@H](C/C=C\CCCC(=O)O)[C@@H](O)C[C@H]1O [13,14-dihydro Prostaglandin F2.alpha.]",scaled lipid accumulation score,[3],≤ 0
CCCCC[C@H](O)/C=C/[C@@H]1[C@@H](CCCCCCC(=O)O)[C@@H](O)C[C@H]1O [Prostaglandin F1.alpha.],scaled lipid accumulation score,[3],≤ 0
O=P(O)(O)OC1[C@@H](O)[C@H](O)C(O)[C@H](O)[C@@H]1O (stereo partly drawn) [D-myo-Inositol-3-phosphate (sodium salt)],scaled lipid accumulation score,[3],0.009
Fc1cc(-c2ccnc(Nc3ccc(-n4cnc(N5CCOCC5)n4)cc3)n2)cc(N2CCOCC2)c1,scaled lipid accumulation score,[4],0.394
same,scaled lipid accumulation score,[5],0.734
same,scaled lipid accumulation score,[6],0.178
same,scaled lipid accumulation score,[1],0.442
Cc1nc(N)sc1-c1ccnc(Nc2ccc(N3CCOCC3)cc2)n1 [listing 1 of 3 here],scaled lipid accumulation score,[5],≤ -0.005
same,scaled lipid accumulation score,[6],≤ -0.005
same,scaled lipid accumulation score,[2],≤ 0
Cc1nc(N)sc1-c1ccnc(Nc2ccc(N3CCOCC3)cc2)n1 [listing 2 of 3 here],scaled lipid accumulation score,[1],1.02 (active)
Cc1ncc(-c2ccnc(Nc3ccc(S(C)(=O)=O)cc3)n2)n1C(C)C,scaled lipid accumulation score,[4],0.708
same,scaled lipid accumulation score,[5],0.763
same,scaled lipid accumulation score,[6],0.527
same,scaled lipid accumulation score,[2],0.078
same,scaled lipid accumulation score,[1],0.329 and 0.334
Cc1nc(N)sc1-c1ccnc(Nc2ccc(N3CCOCC3)cc2)n1 [listing 3 of 3 here],scaled lipid accumulation score,[1],1.07 (active)

# Reference: the supplement of paper PMC9135407
